From PubChem BioAssay (NCATS)
Inconclusive results are not listed. Activity calls are given as the source filed them. Calls come from the whole dose curve; as a rule, active = well fitted inhibition curve with a large enough effect; inconclusive = small, poorly fitted or top-dose-only effect; inactive = flat fitted curve, though single readings scatter.

target: Calcium and integrin-binding protein 1 (Homo sapiens) (UniProt Q99828); experiment: Primary qHTS for Identification of Calcium Integrin Binding Protein 1 (CIB1) Competitor (AID 1508620); conditions: CIB1-GST / FITC-alphaIIb peptide fluorescence polarization; series mostly up to 114 µM; activity change, negative = inhibition: at the top concentration; note: top concentration of the series differs between compounds
Sequence (Q99828 whole entry, looked up): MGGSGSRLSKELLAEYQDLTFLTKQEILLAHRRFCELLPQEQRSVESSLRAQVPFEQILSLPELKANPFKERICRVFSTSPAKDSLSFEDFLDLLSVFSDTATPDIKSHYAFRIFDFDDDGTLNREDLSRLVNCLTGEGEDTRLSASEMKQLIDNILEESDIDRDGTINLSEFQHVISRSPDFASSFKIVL
Method in brief: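 Fluorescence polarization competition: GST-tagged CIB1 (1 uM final) preincubated with compound 15 min at room temperature, then FITC-labelled alphaIIb peptide (100 nM final) added. After 15 min at room temperature, polarization read at Ex 480/Em 540.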
% is set by controls: 0 for no effect and ±100 for the full control effect.

Row | Compound | activity change, negative = inhibition
1 | Cc1ccc(CNc2cccc(N3CCCCC3)c2)cc1 | 14.5% (inactive)
2 | Cc1nnc(-c2cnn(C)c2N)n1CCCc1ccncc1 | 2.64% (inactive)
3 | O=C(CN1C(=O)CC(c2ccco2)Sc2ccccc21)Nc1ccccc1F (stereo not given) | -4.31% (inactive)
4 | COc1ccc(C2=Nn3c(nnc3-c3ccccc3O)SC2)cc1 | -0.42% (inactive)
5 | O=C(Nc1nc2cc(C(F)(F)F)ccc2s1)c1ccc(-c2cccc([N+](=O)[O-])c2)o1 | 1.09% (inactive)
6 | Cc1sc(NC(=O)Cc2ccc3c(c2)OCO3)nc1-c1ccc2c(c1)CCN2 | 4.34% (inactive)
7 | CCC(=O)NC(C)c1cc(Cl)c2cccnc2c1O (stereo not given) | -18.7% (inactive)
8 | N#CC1CCN(c2nc(-c3ccc(Br)cc3)cs2)CC1 | 1.95% (inactive)
9 | O=C1c2ccccc2C(=O)N1c1nccs1 | -0.877% (inactive)
10 | COc1cc(OC)cc(N2CCN(C(=S)Nc3cc(C)cc(C)n3)CC2)c1 | -2.1% (inactive)
11 | Cc1cc(C)nc(NC(=S)N2CCN(c3cc(Cl)cc(C(F)(F)F)c3)CC2)c1 | -12.4% (inactive)
12 | Cc1ccc(N[S+](=O)([O-])c2cc3c(cc2Cl)NC(=O)CO3)cc1Br | -5.18% (inactive)
13 | O=C(O)c1ccc2c(c1)C(=O)N([C@H](Cc1ccc(C(F)(F)F)cc1)C(=O)O)C2=O | -1.54% (inactive)
14 | COc1ccc(-c2nc3ccc(Cl)cc3c(=O)n2Cc2ccccc2)cc1COc1ccc(NC(C)=O)cc1 | 3.89% (inactive)
15 | CS(=O)(=O)c1ccc(C(=O)OCC(=O)N2CCC(c3ccccc3)CC2)cc1[N+](=O)[O-] | -13.5% (inactive)
16 | COc1cc(NC(=O)C(OC(=O)CNC(=O)c2ccccc2)c2ccccc2)cc(C(F)(F)F)c1 (stereo not given) | -2.04% (inactive)
17 | N#CNC(=O)c1ccc(-n2cccc2/C=C2\NC(=O)N(CC(=O)Nc3cccc(F)c3)C2=O)cc1 | 6.07% (inactive)
18 | Cn1ncc(-c2nnc(-c3ccccc3)n2CCCn2ccnc2)c1N | -0.693% (inactive)
19 | Fc1ccc(Nc2cc(-c3ccccc3)nc(-c3ccncc3)n2)cc1F | 5.17% (inactive)
20 | Cc1cc(-c2nnc3n2CCC3)c(C)n1-c1ccccc1 | 5.46% (inactive)

Row | Compound | activity change, negative = inhibition
21 | Cc1cc(C)nc(NC(=S)N2CC3CN(c4ncc(C(F)(F)F)cc4Cl)CC3C2)c1 (stereo not given) | 0.0882% (inactive)
22 | O=C1CCCC2=C1C(c1[nH]ncc1Cl)N=C(c1nc3ccccc3o1)N2 (stereo not given) | -11.5% (inactive)
23 | Cc1ccc(NCc2ccc(O)c3ncccc23)c(F)c1 | 7.59% (inactive)
24 | NC(=O)C1CCN(c2nc(-c3ccccc3)cs2)CC1 | 1.84% (inactive)
25 | Cc1ccc(S(=O)(=O)NC(N)=NCCC[C@@H](N)C(=O)Nc2cc(C(F)(F)F)ccc2Cl)cc1 | -4.65% (inactive)
26 | Cc1cc(C)nc(NC(=S)N2CCN(c3ccccc3C#N)CC2)c1 | -10.5% (inactive)
27 | NC(=O)C1CCN(c2nc(-c3cccc(F)c3)cs2)CC1 | 3.29% (inactive)
28 | O=S1(=O)N=C(Oc2cccc(-c3ccccc3)c2)c2ccccc21 | 2.12% (inactive)
29 | O=C(OCC#CCSc1nnc(-c2cccc3ccccc23)o1)c1ccc(Cl)cc1 | 0.96% (inactive)
30 | O=Cc1ccc(-c2ccc3ncnc(NCc4cccs4)c3c2)o1 | 4.7% (inactive)
31 | CCNc1ncnc2ccc(-c3ccc4c(c3)OCO4)cc12 | -4.66% (inactive)
32 | Cc1csc(CNc2ncnc3cc(-c4ccc5c(c4)OCO5)ccc23)n1 | -0.0285% (inactive)
33 | Cc1cc2c(s1)c1cnn(Cc3cc(F)ccc3C)c(=O)c1n2C | -0.189% (inactive)
34 | O=C(CNC(=O)c1ccccc1)OC(C(=O)Nc1cc([N+](=O)[O-])ccc1F)c1ccccc1 (stereo not given) | -9.3% (inactive)
35 | Cc1cc(C)nc(NC(=S)N2CCN(c3cc(Cl)c(Cl)c(Cl)c3)CC2)c1 | 5.25% (inactive)
36 | COc1cccc(NC(=O)C(OC(=O)CNC(=O)c2ccccc2)c2ccccc2)c1 (stereo not given) | -0.934% (inactive)
37 | O=C(Nc1ccc2ccccc2c1)Nc1nnc(-c2ccc(F)cc2)s1 | -2.18% (inactive)
38 | Cn1ncc2ccc(-c3ccc4ncnc(NCc5cccs5)c4c3)cc21 | 24% (inactive)
39 | COc1cccc(NC(=S)N2CCN(c3ccccc3C(F)(F)F)CC2)n1 | -3.06% (inactive)
40 | Cc1ccc2nc3sc(C(=O)NCCc4cccnc4)cc3cc2c1 | 2.34% (inactive)
